Experimental data reported in PubChem BioAssay (EPA / NIEHS).
Activity calls are given as the source filed them. The calls were made as follows: active = hit-call score of the fitted dose curve at least 0.9, where 1 is the maximum; inactive = score below 0.9.

Each compound was assayed on urokinase plasminogen activator (uPA), PLAU (gene 5328) (assay: BSK_BE3C_uPA: BioMAP Diversity Plus: BE3C Assay for urokinase plasminogen activator (uPA) Biomarker Activity (AID 2283038)). Settings: primary human bronchial epithelial cells; actives raise or lower the signal.
Description: BSK_BE3C is a cell-based, multiplexed-readout assay that uses bronchial epithelial cell, a human lung primary cell, with measurements taken at 24 hours after chemical dosing in a 96-well plate.BSK_BE3CA is an assay component measured in the BSK_BE3C assay. It measures uPA antibody related to regulation of gene expression using ELISA technology.Data from the assay component BSK_BE3CA was analyzed into 1 assay endpoint. This assay endpoint, BSK_BE3CA, was analyzed with bidirectional fitting relative to DMSO as the negative control and baseline of activity. Using a type of binding reporter, gain or loss-of-signal activity can be used to understand changes in the signaling as they relate to the gene PLAU. Furthermore, this assay endpoint can be referred to as a primary readout, because this assay has produced multiple assay endpoints where this one serves a signaling function. To generalize the intended target to other relatable targets, this assay endpoint is annotated to the protease intended target family, where the subfamily is serine protease.
The levels of cell surface (or secreted, indicated by the prefix "s") biomarker endpoints were measured by ELISA. Overt cytotoxicity to cells in confluent adherent cultures (all systems other than the BT system) was assessed by measuring total protein levels using sulforhodamine B (SRB) staining in parallel cultures at the time of biomarker measurements, indicated as SRB endpoints. For proliferation assays for adherent cell types, individual cell types are cultured at sub-confluence and relative cell numbers quantified by SRB staining at time points optimized for each system (48 h: 3C and CASM3C systems; 72 h: BT and HDF3CGF systems; 96 h: SAg system). SRB was performed by staining cells with 0.1% SRB after fixation with 10% TCA and reading wells at 560 nm.Viability and proliferation of PBMC (T cells) was quantified by Alamar Blue reduction for the SAg and BT systems. For PBMC viability (referred to as PBMC Cytotoxicity within the assay endpoint names), cells were plated (75,000/well in a 96-well plate) and then chemical samples added for 1 h before addition of activators, SEB and TSST-1 (20 ng/mL final concentration each). Cells were incubated for 90 h. Then, Alamar Blue (20 uL/well) (Invitrogen, Cat DAL1100) was added for 6 h, and the plates were read with a fluorescence microplate reader at 546/580 nm (excitation/emission). For PBMC proliferation, cells were plated and activated as above but incubated for only 16 h prior to addition of Alamar Blue. Plates were read after 6 h.

AC50, active:
CC(C)(C)c1csc(-c2cc3cc(OCc4ccccc4CC(=O)O)ccc3o2)n1 11.6 µM
COc1cc(C(=O)NC2CCN(C)CC2)ccc1Nc1ncc2c(n1)N(C1CCCC1)CC(F)(F)C(=O)N2C 12.6 µM
CCOC(=O)O[C@H](C)OC(=O)c1ccc2c(c1)cc(C(=O)NC1CCN(C(C)C)CC1)n2Cc1cc(-c2ccc(Cl)s2)on1 9.63 µM
Cc1cc2c(cc1C(F)(F)F)N(C(=O)Nc1ccc(Oc3cccnc3C)nc1)CC2 11.7 µM
CCCCCCCCOC(=O)c1cc(O)c(O)c(O)c1 37.7 µM
CCN(Cc1cccnc1)C(=O)c1cccc(Cl)c1[C@]1(C)C(=O)N(Cc2ccc(OC)cc2OC)c2ccc(Cl)cc21 5.67 µM
Clc1ccccc1C(c1ccccc1)(c1ccccc1)n1ccnc1 9.81 µM
COc1ccc2cc(S(=O)(=O)N[C@H](CC(=O)N[C@H](Cc3ccc(CN4[C@H](C)CCC[C@@H]4C)cc3)C(=O)N(C)C(C)C)c3ccc4c(c3)OCO4)ccc2c1 14.6 µM
O=c1[nH]sc2ccccc12 33.6 µM
CN(C)C(=O)C1(N2CCCCC2)CCN(CC[C@@]2(c3ccc(Cl)c(Cl)c3)CN(C(=O)c3ccccc3)CCO2)CC1 17.7 µM
CCCCCCCCCCCC[N+](C)(C)C 31.6 µM
CN(C)c1ccc(C(=C2C=CC(=[N+](C)C)C=C2)c2ccc(N(C)C)cc2)cc1 1.97 µM
NC(=O)c1nc(-c2cccc(-c3cc(F)ccc3OCC(F)(F)C(F)(F)F)c2)n[nH]1 37.7 µM
CCN(CC)C(=O)c1cc(S(=O)(=O)Cc2ccccc2)c(N2CCC(c3ccccc3)CC2)cc1N(CC)CCN(C)C 10.3 µM

outcome, inactive:
O=c1c(-c2ccc(O)cc2)coc2cc(O)cc(O)c12
O=C=NCCCCCCN=C=O
CCCCCCCCOc1ccc(C(=O)c2ccccc2)c(O)c1
CCCCCCCC[Si](OCC)(OCC)OCC
CCCCOC(=O)CC(CC(=O)OCCCC)(OC(C)=O)C(=O)OCCCC
COc1cccc([C@H](O)C2CCN(CCc3ccc(F)cc3)CC2)c1OC
Cc1ncc(CO)c(CO)c1O
CC[C@@H]1C[C@H](N(Cc2cc(C(F)(F)F)cc(C(F)(F)F)c2)C(C)=O)c2cc(C(F)(F)F)ccc2N1C(=O)OC(C)C
CCCCCCCCN(C)CCCCCCCC
CCO[Si](CCCNC(N)=O)(OCC)OCC
CO[C@H]1/C=C/O[C@@]2(C)Oc3c(C)c(O)c4c(O)c(c(/C=N/N5CCN(C)CC5)c(O)c4c3C2=O)NC(=O)/C(C)=C\C=C\[C@H](C)[C@H](O)[C@@H](C)[C@@H](O)[C@@H](C)[C@H](OC(C)=O)[C@@H]1C
C[C@]12CC[C@@H]3c4ccc(O)cc4CC[C@H]3[C@@H]1CCC2=O
Cc1cn([C@H]2C[C@H](N=[N+]=[N-])[C@@H](CO)O2)c(=O)[nH]c1=O
CCCC(=O)OCCC(C)C
O=C1c2ccccc2C(=O)N1CCc1noc(-c2ccc(CN3CCCCCC3)s2)n1
O=C(O)Cc1cc(I)c(Oc2ccc(O)c(I)c2)c(I)c1
O=c1ccc2ccccc2o1
O=C(OCCCCCCOC(=O)c1ccccc1)c1ccccc1
C[C@]12CC[C@@H]3c4ccc(O)cc4CC[C@H]3[C@@H]1CC[C@H]2O
CCCCCc1ccc(N)cc1
CC[C@H](NC(=O)c1cc(F)ccc1NS(=O)(=O)c1cccc2cccnc12)c1ccccc1
CCCCCCCCCCCCO
Cc1occc1C(=O)Nc1ccc(C(=O)N2CCC(F)(F)/C(=C\C(=O)N3CCC(N4CCCCC4)CC3)c3ccccc32)cc1
c1ccc2ccccc2c1
CCCCCCCCCCCO
Cc1ccc2oc(CN(Cc3ccccc3)C(=O)Nc3c(F)cc(F)cc3F)c(-c3ccc(Cl)cc3)c2c1
